Measured values: ChEMBL document CHEMBL3988442, “University of Dundee, Small-Polar-MMV Screening Library” (2021)
For some assays here: Measured potencies and affinities stand elsewhere.

Columns and labels:
Parameters in all cases: scale not given: direction of the effect not stated beside the values
[1] = biological target: Protein translocase subunit SecA (Escherichia coli (strain K12)) (UniProt P10408); assay: Assay to Identify E. coli SecA ATPase Inhibitors; type: functional; details: 30 µM
[2] = biological target: T1, Ubiquitin-activating enzyme e1, putative (Leishmania donovani (strain BPK282A1)) (UniProt E9BSI1); assay: Leishmania donovani Ubiquitin Activating Enzyme (LdE1); type: functional; details: 30 µM
T1 sequence (whole entry): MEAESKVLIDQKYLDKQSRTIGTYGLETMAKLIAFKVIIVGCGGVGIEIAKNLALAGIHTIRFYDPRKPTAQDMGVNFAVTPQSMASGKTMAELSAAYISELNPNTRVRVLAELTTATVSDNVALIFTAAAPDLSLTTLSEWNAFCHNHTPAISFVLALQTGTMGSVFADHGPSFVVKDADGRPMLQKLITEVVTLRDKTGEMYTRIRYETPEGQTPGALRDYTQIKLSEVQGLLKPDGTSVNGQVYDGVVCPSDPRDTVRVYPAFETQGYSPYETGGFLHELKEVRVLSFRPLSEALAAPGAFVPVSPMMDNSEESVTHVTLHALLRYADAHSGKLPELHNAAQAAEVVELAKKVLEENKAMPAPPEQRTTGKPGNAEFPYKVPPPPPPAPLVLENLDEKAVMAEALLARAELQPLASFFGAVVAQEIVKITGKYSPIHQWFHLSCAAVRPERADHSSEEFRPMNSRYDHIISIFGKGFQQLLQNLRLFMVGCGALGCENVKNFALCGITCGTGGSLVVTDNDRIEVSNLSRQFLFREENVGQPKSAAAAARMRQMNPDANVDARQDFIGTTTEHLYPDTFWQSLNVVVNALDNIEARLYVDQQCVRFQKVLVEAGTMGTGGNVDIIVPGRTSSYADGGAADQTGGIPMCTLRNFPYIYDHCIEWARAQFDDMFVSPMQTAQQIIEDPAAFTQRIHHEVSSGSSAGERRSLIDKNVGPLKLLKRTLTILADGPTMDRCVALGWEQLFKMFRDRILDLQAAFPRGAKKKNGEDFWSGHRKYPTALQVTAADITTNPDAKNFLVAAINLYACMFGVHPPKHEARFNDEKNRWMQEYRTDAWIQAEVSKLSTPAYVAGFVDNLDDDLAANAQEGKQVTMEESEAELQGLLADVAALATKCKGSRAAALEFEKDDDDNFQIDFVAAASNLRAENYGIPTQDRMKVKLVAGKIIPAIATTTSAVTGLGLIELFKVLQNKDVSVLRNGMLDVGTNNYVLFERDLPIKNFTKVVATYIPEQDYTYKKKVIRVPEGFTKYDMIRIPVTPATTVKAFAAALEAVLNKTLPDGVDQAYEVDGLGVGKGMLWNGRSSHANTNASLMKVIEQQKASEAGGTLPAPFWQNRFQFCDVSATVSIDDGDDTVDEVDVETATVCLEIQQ

[3] = biological target: AMP-activated protein kinase, AMPK (Homo sapiens) (UniProt P54646+O43741+P54619+Q9UGJ0+Q9Y478+Q13131+Q9UGI9); assay: AMP-dependent Kinase enzyme assay. An in vitro enzyme assay that detects ADP turnover that is directly proportional to AMPK activity. This uses naive AMPK that is activated during the assay with MK-8722; type: functional; details: 30 µM
[4] = biological target: Sialic acid-binding Ig-like lectin 9 (Homo sapiens) (UniProt Q9Y336); assay: Hs-Siglec9 ALPHAscreen SOP 20170721; details: 10 µM
Sialic acid-binding Ig-like lectin 9 (Homo sapiens), sequence (Q9Y336 whole entry): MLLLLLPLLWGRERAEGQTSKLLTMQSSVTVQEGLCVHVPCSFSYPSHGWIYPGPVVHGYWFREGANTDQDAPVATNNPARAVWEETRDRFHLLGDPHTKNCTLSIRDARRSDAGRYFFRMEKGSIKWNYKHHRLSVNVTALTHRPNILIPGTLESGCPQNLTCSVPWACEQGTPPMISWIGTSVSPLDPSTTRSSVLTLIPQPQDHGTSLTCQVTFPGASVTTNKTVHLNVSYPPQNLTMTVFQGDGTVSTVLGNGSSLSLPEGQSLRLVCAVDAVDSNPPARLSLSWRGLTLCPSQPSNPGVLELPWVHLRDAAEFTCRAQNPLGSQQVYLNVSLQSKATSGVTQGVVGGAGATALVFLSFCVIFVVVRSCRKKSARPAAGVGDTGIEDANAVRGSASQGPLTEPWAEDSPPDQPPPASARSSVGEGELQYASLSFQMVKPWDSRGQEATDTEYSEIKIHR

Trypanosoma cruzi = assay: Trypanosoma cruzi phosphomannomutase and mannose-1-phosphate guanylyltransferase assay; type: functional; details: 10 µM
[5] = biological target: T2, Arginase-2, mitochondrial (Homo sapiens) (UniProt P78540); assay: in vitro enzyme assay to detect the production of urea directly proportional to the activity of Arginase II; type: functional; details: 33.3 µM; also: in the data most compounds retested in dose-response had high values
T2 sequence (whole entry): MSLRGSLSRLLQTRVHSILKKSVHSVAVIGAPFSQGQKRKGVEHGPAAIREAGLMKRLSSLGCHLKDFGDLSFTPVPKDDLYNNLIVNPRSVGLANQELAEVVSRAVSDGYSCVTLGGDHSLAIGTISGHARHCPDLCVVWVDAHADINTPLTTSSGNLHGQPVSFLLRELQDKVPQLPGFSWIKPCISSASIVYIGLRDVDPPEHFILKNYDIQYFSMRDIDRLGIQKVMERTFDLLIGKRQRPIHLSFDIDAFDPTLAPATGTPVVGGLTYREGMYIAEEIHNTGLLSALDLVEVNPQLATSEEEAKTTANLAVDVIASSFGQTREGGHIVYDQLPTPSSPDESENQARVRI

[6] = biological target: T3, Proteasome subunit beta (Trypanosoma cruzi) (UniProt O96673); assay: Trypanosoma cruzi proteasome chymotrypsin-like activity (TcProtChymo) assay.; also: in the data most compounds retested in dose-response had high values; type: functional; details: 9.37 µM
T3 sequence (whole entry): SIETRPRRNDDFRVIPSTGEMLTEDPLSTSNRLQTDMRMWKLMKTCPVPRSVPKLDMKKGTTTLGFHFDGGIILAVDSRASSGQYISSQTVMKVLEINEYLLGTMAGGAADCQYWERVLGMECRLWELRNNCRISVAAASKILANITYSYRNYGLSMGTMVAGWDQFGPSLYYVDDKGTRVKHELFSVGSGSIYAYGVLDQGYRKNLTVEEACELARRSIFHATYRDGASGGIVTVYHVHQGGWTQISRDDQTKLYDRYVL

Homo sapiens = species: Homo sapiens; assay: To identify inhibition of the IFN signalling (Jak-Stat) pathway via expression of an eGFP reporter gene under the control of an IFN-stimulated response element (ISRE) containing MxA promoter.; type: functional; details: 30 µM
[7] = biological target: T4, Tyrosyl-tRNA synthetase, putative (Trypanosoma cruzi (strain CL Brener)) (UniProt Q4DSP6); assay: Trypanosoma cruzi tyrosyl tRNA synthetase (TcYRS) _High Tyrosine SOP; type: functional; details: 30 µM; also: in the data most compounds retested in dose-response had high values
T4 sequence (whole entry): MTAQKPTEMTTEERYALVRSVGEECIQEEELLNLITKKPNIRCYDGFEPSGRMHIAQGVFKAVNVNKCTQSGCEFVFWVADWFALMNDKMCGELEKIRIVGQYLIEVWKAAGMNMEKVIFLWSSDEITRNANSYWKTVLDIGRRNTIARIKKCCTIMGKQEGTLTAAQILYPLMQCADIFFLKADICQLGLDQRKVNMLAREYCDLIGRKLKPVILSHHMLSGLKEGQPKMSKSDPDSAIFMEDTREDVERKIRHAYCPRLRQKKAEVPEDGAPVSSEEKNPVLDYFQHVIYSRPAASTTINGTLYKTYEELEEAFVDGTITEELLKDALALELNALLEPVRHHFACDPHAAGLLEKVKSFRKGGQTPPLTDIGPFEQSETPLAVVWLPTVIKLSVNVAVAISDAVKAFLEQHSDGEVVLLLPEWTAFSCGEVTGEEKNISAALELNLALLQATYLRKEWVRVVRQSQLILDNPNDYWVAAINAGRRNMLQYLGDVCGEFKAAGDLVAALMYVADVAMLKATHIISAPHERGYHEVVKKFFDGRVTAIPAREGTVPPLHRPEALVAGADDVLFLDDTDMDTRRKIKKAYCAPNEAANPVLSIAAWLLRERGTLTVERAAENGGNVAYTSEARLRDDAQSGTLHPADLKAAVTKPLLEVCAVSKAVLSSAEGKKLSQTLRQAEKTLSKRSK

[8] = biological target: T4, Tyrosyl-tRNA synthetase, putative (Trypanosoma cruzi (strain CL Brener)); assay: Trypanosoma cruzi tyrosyl tRNA synthetase (TcYRS) SOP; type: functional; details: 30 µM
[9] = biological target: Chromo domain-containing protein 1 (Saccharomyces cerevisiae (strain ATCC 204508 / S288c) (Baker's yeast)) (UniProt P32657); assay: ScCHD-1 Enzyme Inhibition Assay; type: functional; details: 30 µM; also: in the data most compounds retested in dose-response had high values
Chromo domain-containing protein 1 (Saccharomyces cerevisiae (strain ATCC 204508 / S288c) (Baker's yeast)), sequence (P32657 whole entry, the tested form may be a part): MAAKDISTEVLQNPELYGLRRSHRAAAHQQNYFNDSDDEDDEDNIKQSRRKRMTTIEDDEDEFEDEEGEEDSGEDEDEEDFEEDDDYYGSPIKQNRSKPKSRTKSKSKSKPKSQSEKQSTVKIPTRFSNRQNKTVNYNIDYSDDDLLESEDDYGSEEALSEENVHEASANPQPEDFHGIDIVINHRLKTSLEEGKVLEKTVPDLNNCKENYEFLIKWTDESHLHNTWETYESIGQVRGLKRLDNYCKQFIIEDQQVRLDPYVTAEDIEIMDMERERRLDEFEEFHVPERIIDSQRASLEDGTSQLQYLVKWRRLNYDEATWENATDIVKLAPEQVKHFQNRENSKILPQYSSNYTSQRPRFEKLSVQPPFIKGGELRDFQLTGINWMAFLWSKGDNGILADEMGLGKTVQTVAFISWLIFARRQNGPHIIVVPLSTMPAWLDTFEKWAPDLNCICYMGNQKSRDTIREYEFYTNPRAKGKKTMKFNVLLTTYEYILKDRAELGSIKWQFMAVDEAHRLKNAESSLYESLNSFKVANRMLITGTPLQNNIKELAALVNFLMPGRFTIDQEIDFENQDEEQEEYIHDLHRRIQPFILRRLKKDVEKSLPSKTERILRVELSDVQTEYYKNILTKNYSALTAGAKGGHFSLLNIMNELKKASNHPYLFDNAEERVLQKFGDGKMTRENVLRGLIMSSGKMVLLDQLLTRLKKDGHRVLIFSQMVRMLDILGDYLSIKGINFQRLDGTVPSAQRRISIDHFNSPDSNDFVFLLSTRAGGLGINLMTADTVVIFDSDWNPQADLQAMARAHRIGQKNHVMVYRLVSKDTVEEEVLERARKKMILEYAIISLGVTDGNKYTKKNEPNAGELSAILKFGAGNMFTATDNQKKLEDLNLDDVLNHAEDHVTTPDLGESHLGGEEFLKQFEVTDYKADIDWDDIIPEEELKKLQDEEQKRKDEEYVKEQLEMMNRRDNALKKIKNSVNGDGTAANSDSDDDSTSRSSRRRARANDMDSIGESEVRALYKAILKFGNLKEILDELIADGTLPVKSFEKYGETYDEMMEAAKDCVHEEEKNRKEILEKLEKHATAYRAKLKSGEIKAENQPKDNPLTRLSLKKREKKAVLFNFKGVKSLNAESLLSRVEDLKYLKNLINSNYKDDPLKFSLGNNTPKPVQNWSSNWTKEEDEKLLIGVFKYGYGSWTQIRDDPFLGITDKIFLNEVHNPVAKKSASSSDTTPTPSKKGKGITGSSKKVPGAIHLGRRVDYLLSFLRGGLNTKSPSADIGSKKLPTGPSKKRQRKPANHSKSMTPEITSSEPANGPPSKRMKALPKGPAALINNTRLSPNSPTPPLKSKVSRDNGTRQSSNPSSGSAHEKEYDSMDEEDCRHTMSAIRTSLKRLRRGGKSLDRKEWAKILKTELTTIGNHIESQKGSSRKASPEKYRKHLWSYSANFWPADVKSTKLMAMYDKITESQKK

Protein translocase subunit SecA (Escherichia coli (strain K12)), sequence (P10408 whole entry): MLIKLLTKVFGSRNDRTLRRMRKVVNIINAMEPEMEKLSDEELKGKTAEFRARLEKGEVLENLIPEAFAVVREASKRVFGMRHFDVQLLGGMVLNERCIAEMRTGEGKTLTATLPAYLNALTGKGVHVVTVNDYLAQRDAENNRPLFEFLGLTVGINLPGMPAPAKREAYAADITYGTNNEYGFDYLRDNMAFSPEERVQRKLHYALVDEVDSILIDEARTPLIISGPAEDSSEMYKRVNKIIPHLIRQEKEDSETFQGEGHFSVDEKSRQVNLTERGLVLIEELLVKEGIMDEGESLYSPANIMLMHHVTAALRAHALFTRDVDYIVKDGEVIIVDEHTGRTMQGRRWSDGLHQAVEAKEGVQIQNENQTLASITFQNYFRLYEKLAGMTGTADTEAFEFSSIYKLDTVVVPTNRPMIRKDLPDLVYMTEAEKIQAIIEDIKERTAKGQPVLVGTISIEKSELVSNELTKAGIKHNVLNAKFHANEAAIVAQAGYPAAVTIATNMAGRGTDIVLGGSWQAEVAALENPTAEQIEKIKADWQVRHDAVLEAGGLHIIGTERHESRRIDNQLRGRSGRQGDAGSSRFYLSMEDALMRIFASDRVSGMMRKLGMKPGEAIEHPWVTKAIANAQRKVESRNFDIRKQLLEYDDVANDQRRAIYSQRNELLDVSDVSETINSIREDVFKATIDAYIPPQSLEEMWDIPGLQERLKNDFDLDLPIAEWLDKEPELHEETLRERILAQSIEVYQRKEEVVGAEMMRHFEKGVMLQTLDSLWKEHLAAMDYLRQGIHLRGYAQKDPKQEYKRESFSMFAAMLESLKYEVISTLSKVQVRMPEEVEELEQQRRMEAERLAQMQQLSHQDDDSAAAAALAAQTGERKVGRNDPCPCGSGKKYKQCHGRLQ

SMILES	Percent Effect [1] [%]	Percent Effect [2] [%]	Percent Effect [3] [%]	Percent Effect [4] [%]	Percent Effect (Trypanosoma cruzi) [%]	Percent Effect [5] [%]	Percent Effect [6] [%]	Percent Effect (Homo sapiens) [%]	Percent Effect [7] [%]	Percent Effect [8] [%]	Percent Effect [9] [%]
O=C(CCc1ccccc1)N1CCC(N2CCNC2=O)CC1	-4.14	7.79	3.48	-3.35	-4.6	1.47	6.06	15.5	3.81	14.1	-13.9
O=S(=O)(c1ccccc1)N1CCCN(CCCn2ccnc2)CC1	-1.12	0	-5.54	24.8	5.38	-0.248	3.35	-7.92	2.15	3.7	-12.2
COc1cc(C)nc(N2CCN(Cc3nccn3C)CC2)n1	-2.16	9.72	3.08	-2.82	-0.875	1.32	10.3	0.819	2.1	2.56	-3.1
CCC1c2cccn2CCN1C(=O)c1ccc2nonc2c1 (stereo unspecified)	-6.68	-1.39	-3.32	-10.2	-3.79	0	11.6	-4.01	3.16	-2.56	2.02
COc1ccc(C)cc1NC(=O)Nc1cnc(N2CCN(C)CC2)nc1	-1.71	7.79	2.48	-0.124	5.42	-12.3	8.18	36.4	6.35	11.5	-11.3
COc1ccc(-c2nc(CN3CC(n4cc(C)cn4)C3)no2)cc1	-4.92	10.4	-1.25	16.8	4.03	88.3	12	12.7	6.45	21	-9.02
CCCn1nc2c(cc1=O)CN(CCCN1CCCC1=O)CC2	-3.62	-2.7	-101	1.97	-2.55	-1.6	29.6	17.5	4.43	-1.24	-3.69
Cc1ccc(S(=O)(=O)NC(=O)c2c(C)noc2C(C)C)cc1C	-2.23	10.5	-4.09	2.28	1.07	-3.55	10.6	-1.83	3.19	10.4	-1.79
Cc1ccoc1-c1nnc(CNCC2CCCN2c2cccnn2)o1 (stereo unspecified)	-6.58	0	-0.825	2.96	1.98	-0.798	9.33	6.87	9.38	13.6	1.55
CCc1nc(C2CCCN(C(=O)c3ccc4[nH]nnc4c3)C2)no1 (stereo unspecified)	-3.01	0	1.62	0.134	-4.8	4	17.2	11.3	0	0	-11.2
Cc1nc(CN2CCN(CC(=O)Nc3c(C)cccc3C)CC2)no1	-3.96	10.4	-0.791	-7.52	5.58	1.9	15	-5.46	7.62	18.8	-17.5
Cc1ccc(NC(=O)NC(C)c2nc[nH]n2)cc1 (stereo unspecified)	-6.05	-10.8	-1.56	-5.4	-1.86	-0.248	15.9	-15.4	1.07	1.24	-1.66
Cc1cccc(-c2nc(C)nn2CC(=O)NC2CCCC2)c1	-5.38	23.4	-6.06	8.2	6.93	3.2	18.6	5.48	9.71	26.8	-9.1
NC(=O)COc1cccc(C(=O)Nc2cnc3n2CCCC3)c1	-4.34	6.94	-7.99	1.81	-1.26	6.18	10.7	-0.649	8.42	15.4	-3.57
CCc1nnc2n1CCN(Cc1csc(-c3ccsc3)n1)C2	-1.79	-6.94	1.22	-3.25	0.68	0.883	13.5	-14.4	4.21	2.56	-0.47
CN(C)C(=O)CNC(=O)CCn1ncc2c(Cl)cccc21	-5.52	4	2.92	1.65	3.73	-7.57	14.1	16.1	2.12	7.69	-12.3
